# Test results taken from the supplement of paper PMC6555819.
# What was measured:
# Test in all cases: PBM binding z-score (relative to random genomic background probes); higher = stronger binding; sequences stand for … in GC…GCGATTGACAGCGTAGAATGAAGG
# [1] = system: FXR:RXRa (NR concentration 270 nM, RXRa partner concentration 90 nM)
# Outline: (§1)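 Each nuclear receptor dimer, without ligand, was incubated for 1 h on custom Agilent 4×180K protein-binding microarrays. Binding was detected with antibodies against each partner (one per run), and scanned fluorescence was regression-normalized. The binding z-scores are referenced to random human genomic background probes.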
# [2] = system: LXRa:RXRa (NR concentration 270 nM, RXRa partner concentration 90 nM)
# Outline: as §1
# [3] = system: LXRa homodimer (NR concentration 270 nM)
# Outline: as §1
# [4] = system: LXRb:RXRa (NR concentration 270 nM, RXRa partner concentration 90 nM)
# Outline: as §1
# [5] = system: LXRb homodimer (NR concentration 270 nM)
# Outline: as §1
# [6] = system: PPARa:RXRa (NR concentration 270 nM, RXRa partner concentration 90 nM)
# Outline: as §1
# [7] = system: PPARg:RXRa (NR concentration 180 nM, RXRa partner concentration 90 nM)
# Outline: as §1
# [8] = system: PPARg:RXRa 270nM:90nM, anti-RXR (NR concentration 270 nM, RXRa partner concentration 90 nM)
# Outline: as §1
# [9] = system: PPARg:RXRa 30nM:10nM, anti-RXR (NR concentration 30 nM, RXRa partner concentration 10 nM)
# Outline: as §1
# [10] = system: PPARg:RXRa 90nM:30nM, anti-RXR (NR concentration 90 nM, RXRa partner concentration 30 nM)
# Outline: as §1
# [11] = system: PPARg:RXRa DBDmut IVT, anti-RXR (DBD mutation: RXRa K156A/R161A, NR concentration 270 nM, RXRa partner concentration 90 nM)
# Outline: as §1
# [12] = system: PPARg:RXRa IVT, anti-PPARg (NR concentration 270 nM, RXRa partner concentration 90 nM)
# Outline: as §1
# [13] = system: PPARg DBDmut:RXRa IVT, anti-PPARg (DBD mutation: PPARg1 K132A/R137A, NR concentration 270 nM, RXRa partner concentration 90 nM)
# Outline: as §1
# [14] = system: PPARg DBDmut IVT, anti-PPARg (DBD mutation: PPARg1 K132A/R137A, NR concentration 270 nM)
# Outline: as §1
# [15] = system: PPARg homodimer (NR concentration 180 nM)
# Outline: as §1
# [16] = system: PXR:RXRa (NR concentration 270 nM, RXRa partner concentration 90 nM)
# Outline: as §1
# [17] = system: PXR homodimer (NR concentration 270 nM)
# Outline: as §1
# [18] = system: RARa:RXR (NR concentration 270 nM, RXRa partner concentration 90 nM)
# Outline: as §1
# [19] = system: RARa homodimer (NR concentration 270 nM)
# Outline: as §1
# [20] = system: RARb:RXRa (NR concentration 270 nM, RXRa partner concentration 90 nM)
# Outline: as §1
Sequence,PBM binding z-score [1],PBM binding z-score [2],PBM binding z-score [3],PBM binding z-score [4],PBM binding z-score [5],PBM binding z-score [6],PBM binding z-score [7],PBM binding z-score [8],PBM binding z-score [9],PBM binding z-score [10],PBM binding z-score [11],PBM binding z-score [12],PBM binding z-score [13],PBM binding z-score [14],PBM binding z-score [15],PBM binding z-score [16],PBM binding z-score [17],PBM binding z-score [18],PBM binding z-score [19],PBM binding z-score [20]
CCTACCGGGCCAAAAAGGTCATTGATGCCGATAA,3.51,4.28,3.75,4.21,0.286,4.55,1.69,3,0.292,1.97,-0.0213,1.89,-0.195,-1.09,3.48,5,5.72,5.47,1.6,3.96
CAACCTAGGTCACAGAGGTCAAAGTCCGTGCGTA,7.56,6.89,7.7,6.74,2.06,6.1,7.27,6.89,3.63,6.19,5.47,5.9,0.378,-0.0572,6.18,6.95,12.5,7.87,2.8,5.39
CGTCCAAGGTCAGAAGGTCAGTGAAAGCGACGTG,5.88,4.43,0.719,3.22,-0.0292,5,3.62,4.51,0.861,3.11,2.28,3.06,0.15,-0.646,3.82,4.48,0.822,5.89,1.32,5.45
AGAACGCGGGCAATGAGTTGATAGCACGGGTGGC,-0.43,-0.534,-0.756,-1.26,-1.21,-0.548,0.71,-0.504,-0.182,-0.404,0.179,-0.0527,0.2,-0.67,-0.548,-0.0595,0.229,-0.166,-0.629,0.349
CCTAGTTGGTCAGGAGGTCTCACACCGGATATGA,0.237,0.219,0.125,-0.00774,-0.246,0.135,0.469,0.772,-0.0549,0.338,0.196,1.02,-0.277,0.59,1.25,-0.0259,0.521,0.0681,1.06,0.838
GCATATAGGTAATACAAGGTGCAAGTCCGATTGT,-0.133,-0.156,-0.264,-0.333,-0.455,0.617,0.975,0.986,0.152,0.648,3.88,2.81,0.731,0.109,0.579,-0.0713,0.191,0.538,0.49,-0.282
TCATATAGGTAAGAGGTGAAAGTCGGTGTGGTAA,1.83,1.71,0.368,1.64,-0.0245,4.31,7.08,7.24,6.37,7.94,4.67,4.43,1.44,0.671,1.73,1.31,0.509,2,1.54,1.44
TCTTGTAGAACAACAGGAGGTTAAGAAAGATCGA,0.0476,1.07,-0.0587,0.901,-0.216,1.28,0.33,1.56,2.79,2.15,2.21,0.963,0.603,0.55,0.00875,0.716,0.0491,0.961,0.174,0.469
CTACCAAGGTGAACAAGGTCGTTGCTTACTATTC,1.51,1.61,0.37,2.11,-0.314,2.55,0.964,1.34,-0.119,0.845,2.88,2.58,0.0347,-0.195,1.15,3.08,1.88,2.64,-0.135,2.23
CGTCCAAGGTCAGAGAGGTCAGTGATTGCCGAGT,5.58,5.02,2.88,4.28,0.656,4.54,3,3.95,0.692,2.55,3.12,3.08,-0.867,-0.653,4.12,5.79,10.6,4.66,1.54,5.09
ATCGAAAGGTCGTCAGGTGAGTATACAGAAAGGC,5.1,3.98,0.518,3.25,0.804,4.7,3.63,3.86,1.5,2.93,0.0444,2.18,2.81,1.05,2.13,3.04,0.936,3.91,0.966,3.84
ATATGTAGGTAAAGGGTCATTCAGGTTGGTTCGC,4.11,4.04,2.46,3.97,1.17,6.53,11.1,9.65,9.28,10.5,7.14,7.26,2.33,1.19,3.33,5.22,2.87,5.04,2.48,3.53
ATATGTAGGTTACTTCCGGGTCATTCAGGCTATG,2.58,5.79,2,3.81,1.01,4.23,5.4,4.83,2.21,4.06,7.27,7,2.25,1.76,2.39,3.68,1.81,3.76,0.485,2.36
TTACCAAGGTGAGCTGAGGTCTTTGATCCAACTC,-0.159,0.0694,-0.392,-0.341,-1.02,0.662,-0.133,0.0949,-0.176,-0.0349,0.776,1.72,-0.073,-0.0335,-0.466,2,-0.613,2.56,-0.713,1.17
